In PubChem BioAssay AID2075 (NMMLSC, 2009):

target: Apoptosis regulator Bcl-2 (Homo sapiens) (UniProt P10415); test: Bcl-2 Bim peptide interaction hit potency – biochemical, dose response, multiplexed HTS hits, confirmation (AID 2075); settings: bead-based flow cytometry, Bim peptide-Bcl-2 binding; series mostly up to 100 µM; inhibition of binding: at the top concentration
Sequence (P10415 whole entry, looked up): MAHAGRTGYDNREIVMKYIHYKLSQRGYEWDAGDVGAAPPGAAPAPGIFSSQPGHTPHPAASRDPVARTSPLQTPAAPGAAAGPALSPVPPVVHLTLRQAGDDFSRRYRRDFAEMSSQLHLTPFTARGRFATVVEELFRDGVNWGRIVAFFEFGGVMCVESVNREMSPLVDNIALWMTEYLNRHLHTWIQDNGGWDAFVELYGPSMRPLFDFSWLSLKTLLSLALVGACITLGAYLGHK

Inhibition of binding, inactive:
Cc1ccc(-c2cc(C(=O)Nc3nccs3)c3ccccc3n2)o1 14, CCN1C(=O)/C(=C\C=C2/C=CC=CN2CC)SC1=S 10, COc1cc(N=C2SSNC2Cl)c(OC)cc1Cl (configuration not stated) 29.2, O=c1c2c(n3nnnc3n1Cc1ccccc1)-c1ccccc1CC21CCCC1 5.06, CCN(CC)c1ccc(NC(=O)c2ccccc2Br)cc1S(=O)(=O)Nc1ccccc1OC -5.4, CC(=O)Nc1ccc(-n2cc(-c3ccccc3)[nH]c2=S)cc1 -2.08, C=CS(=O)(=O)c1sc(Cl)c(N2CCOCC2)c1[N+](=O)[O-] 33.7, CNC1CCC(Br)CC(C(=O)/C=C/c2cccc(OC)c2OC)C1=O (configuration not stated) 45.8, O=C1/C(=C\c2ccco2)NC(=S)N1c1ccccc1 15.2, CCN(CC)c1ccc(NC(=O)c2ccccc2F)cc1S(=O)(=O)Nc1ccccc1OC -0.748, Cc1cc(-c2cc(-c3ccc(Cl)cc3)nc(N)c2C#N)co1 8.08, COc1ccc(N2C(=O)C(Cl)=C(NC3C(=O)N(c4ccccc4)N(C)C3C)C2=O)cc1 (configuration not stated) 7.79, COc1ccc(N2C(=O)C(Cl)=C(Oc3cccc(OC)c3)C2=O)cc1 -0.371, O=C(Nc1nnc(COc2ccc(Cl)cc2)s1)c1ccco1 5.1, Cc1nnc(Sc2cc(NCCO)c([N+](=O)[O-])c3nonc23)s1 19.9, Cc1ccc(-c2cc(-c3ccc(F)cc3)c(C#N)c(N)n2)o1 5.04, S=c1[nH]cc(-c2ccccc2)n1-c1ccccc1 3.09, CNC(CC(=O)c1ccc([N+](=O)[O-])cc1)C(Cl)(Cl)Cl (configuration not stated) 7.69, O=C1c2ccccc2C(=O)N1CN(C(=O)COc1ccc(Cl)cc1Cl)c1cccc(F)c1 -1.03, Oc1ccc(NCc2ccccc2OCc2ccccc2)cc1 0.638, COc1ccccc1-n1c(-c2ccccc2)c[nH]c1=S 3.39, CCN(CC)c1ccc(NC(=O)COc2ccccc2C)cc1S(=O)(=O)Nc1ccccc1OC -2.61, COc1cc(CNc2ccc3[nH]c(=O)[nH]c3c2)cc(Br)c1OCC(=O)NC(C)(C)C 5.93, Cc1ccc(-c2cc(-c3ccc(C)o3)nc(N)c2C#N)cc1 8.62, O=C(/C=C/c1ccc(-c2ccccc2[N+](=O)[O-])o1)c1ccccc1 9.32, CCOc1ccccc1CNc1ccc(O)cc1 8.87, O=C1C(Cl)=C(N2CCN(c3ccccc3[N+](=O)[O-])CC2)C(=O)c2ccccc21 24.7
